# About 2,000 (36%) of roughly 5,500 compounds were called active. Inconclusive results (about 18%) are left out. The list shows a part of the results. A number with no mark means an inactive call. Rule as the data show it: active = normalized growth mostly below about 0.91 (no sharp cut-off); inconclusive = no clear call, values can overlap the other calls; inactive = mostly above about 0.92.
# Assay: chemical genetic growth profiling, strain panel (AID 1159580);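 also: tested at 20 µM; growth read once vehicle control cultures reached saturation at 30 °C; 1 = growth at the plate median or of vehicle wells; lower values mean less growth of the strain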
# Settings: S. cerevisiae deletion strains, growth OD
# [1] = locus YHR030C, strain SLT2, hits give low values
# [2] = locus YHR079C, strain IRE1, hits give low values
# [3] = locus YJL095W, strain BCK1, hits give low values
# [4] = locus YJR066W, strain TOR1, hits give low values
# [5] = locus YLR113W, strain HOG1, hits give low values
# [6] = locus YNL183C, strain NPR1, hits give low values
# [7] = locus YOR231W, strain MKK1, hits give low values
# [8] = locus YPL256C, strain CLN2, hits give low values
structure (smiles),measurement,setting,value
CC1(C)N([O-])[N+](=O)C1(C)Br (stereo unspecified),normalized growth,"locus YAL021C, strain ccr4, hits give low values",0.967
same,normalized growth,"locus YAL026C, strain drs2, hits give low values",0.99
same,normalized growth,"locus YAL030W, strain snc1, hits give low values",1
same,normalized growth,"locus YBL061C, strain skt5, hits give low values",0.981
same,normalized growth,"locus YBR009C, strain hhf1, hits give low values",0.995
same,normalized growth,"locus YBR023C, strain chs3, hits give low values",0.983
same,normalized growth,"locus YBR171W, strain sec66, hits give low values",0.968
same,normalized growth,"locus YBR231C, strain swc5, hits give low values",0.988
same,normalized growth,"locus YBR279W, strain paf1, hits give low values",0.995
same,normalized growth,"locus YCL011C, strain gbp2, hits give low values",0.965
same,normalized growth,"locus YCL016C, strain dcc1, hits give low values",0.99
same,normalized growth,"locus YCL061C, strain MRC1, hits give low values",1
same,normalized growth,"locus YCL069W, strain vba3, hits give low values",0.969
same,normalized growth,"locus YCR088W, strain abp1, hits give low values",0.967
same,normalized growth,"locus YDL005C, strain med2, hits give low values",0.978
same,normalized growth,"locus YDL040C, strain nat1, hits give low values",0.992
same,normalized growth,"locus YDR001C, strain nth1, hits give low values",0.987
same,normalized growth,"locus YDR069C, strain doa4, hits give low values",0.992
same,normalized growth,"locus YDR137W, strain rgp1, hits give low values",1.07
same,normalized growth,"locus YDR159W, strain sac3, hits give low values",0.98
same,normalized growth,"locus YDR195W, strain ref2",0.972
same,normalized growth,"locus YDR297W, strain sur2, hits give low values",0.987
same,normalized growth,"locus YDR334W, strain swr1, hits give low values",0.969
same,normalized growth,"locus YDR335W, strain msn5, hits give low values",0.968
same,normalized growth,"locus YDR392W, strain spt3, hits give low values",0.906
same,normalized growth,"locus YEL003W, strain gim4, hits give low values",0.984
same,normalized growth,"locus YEL037C, strain rad23, hits give low values",0.982
same,normalized growth,"locus YEL061C, strain CIN8 (second series), hits give low values",0.973
same,normalized growth,"locus YER015W, strain faa2, hits give low values",0.962
same,normalized growth,"locus YER016W, strain bim1, hits give low values",0.992
same,normalized growth,"locus YER111C, strain swi4, hits give low values",0.996
same,normalized growth,"locus YER155C, strain BEM2 (second series), hits give low values",0.974
same,normalized growth,"locus YFR010W, strain ubp6, hits give low values",0.979
same,normalized growth,"locus YGL167C, strain pmr1, hits give low values",0.987
same,normalized growth,"locus YGL173C, strain kem1, hits give low values",0.984
same,normalized growth,"locus YGL227W, strain vid30, hits give low values",0.982
same,normalized growth,"locus YGL240W, strain doc1, hits give low values",0.994
same,normalized growth,"locus YGL253W, strain hxk2, hits give low values",0.982
same,normalized growth,"locus YHR013C, strain ard1, hits give low values",0.977
same,normalized growth,"locus YHR027C, strain rpn1, hits give low values",0.991
same,normalized growth,[1],0.966
same,normalized growth,[2],0.966
same,normalized growth,"locus YHR142W, strain chs7, hits give low values",0.968
same,normalized growth,"locus YJL092W, strain hpr5, hits give low values",0.963
same,normalized growth,"locus YJL095W, strain BCK1 (second series), hits give low values",0.973
same,normalized growth,[3],0.975
same,normalized growth,"locus YJL115W, strain asf1, hits give low values",0.979
same,normalized growth,"locus YJL129C, strain trk1, hits give low values",0.976
same,normalized growth,"locus YJL154C, strain vps35, hits give low values",0.969
same,normalized growth,"locus YJL164C, strain tpk1, hits give low values",0.995
same,normalized growth,"locus YJL166W, strain qcr8, hits give low values",0.988
same,normalized growth,"locus YJL187C, strain SWE1, hits give low values",1.01
same,normalized growth,[4],0.907
same,normalized growth,"locus YKL160W, strain elf1, hits give low values",0.998
same,normalized growth,"locus YKR026C, strain gcn3, hits give low values",0.984
same,normalized growth,"locus YKR091W, strain srl3, hits give low values",0.995
same,normalized growth,"locus YLL001W, strain dnm1, hits give low values",1
same,normalized growth,"locus YLL026W, hits give low values",0.986
same,normalized growth,"locus YLL041C, strain sdh2, hits give low values",0.99
same,normalized growth,"locus YLR027C, strain aat2, hits give low values",1
same,normalized growth,[5],0.993
same,normalized growth,"locus YLR221C, strain rsa3, hits give low values",0.985
same,normalized growth,"locus YLR258W, strain gsy2, hits give low values",0.985
same,normalized growth,"locus YLR262C, strain YPT6 (second series), hits give low values",1.03
same,normalized growth,"locus YLR320W, strain mms22, hits give low values",0.985
same,normalized growth,"locus YLR342W, strain FKS1, hits give low values",0.978
same,normalized growth,"locus YLR357W, strain rsc2, hits give low values",0.999
same,normalized growth,"locus YLR370C, strain arc18, hits give low values",0.982
same,normalized growth,"locus YLR384C, strain iki3, hits give low values",0.986
same,normalized growth,"locus YML120C, strain ndi1, hits give low values",0.984
same,normalized growth,"locus YMR058W, strain fet3, hits give low values",0.994
same,normalized growth,"locus YMR125W, strain sto1, hits give low values",0.974
same,normalized growth,"locus YMR129W, hits give low values",0.992
same,normalized growth,"locus YMR205C, strain PFK2, hits give low values",0.998
same,normalized growth,"locus YMR231W, strain pep5, hits give low values",0.96
same,normalized growth,"locus YNL071W, strain lat1, hits give low values",0.973
same,normalized growth,[6],0.912
same,normalized growth,"locus YNL209W, strain ssb2, hits give low values",0.989
same,normalized growth,"locus YNL248C, strain rpa49, hits give low values",0.992
same,normalized growth,"locus YNL322C, strain KRE1 (second series), hits give low values",0.979
same,normalized growth,"locus YNR049C, strain mso1, hits give low values",0.99
same,normalized growth,"locus YOR001W, strain rrp6, hits give low values",0.988
same,normalized growth,"locus YOR070C, strain gyp1, hits give low values",0.976
same,normalized growth,"locus YOR080W, strain dia2, hits give low values",0.985
same,normalized growth,"locus YOR083W, strain WHI5, hits give low values",0.994
same,normalized growth,"locus YOR106W, strain vam3, hits give low values",0.966
same,normalized growth,[7],0.977
same,normalized growth,"locus YOR265W, strain rbl2, hits give low values",0.993
same,normalized growth,"locus YOR270C, strain vph1, hits give low values",1.01
same,normalized growth,"locus YOR290C, strain snf2, hits give low values",0.987
same,normalized growth,"locus YPL051W, strain arl3, hits give low values",0.985
same,normalized growth,"locus YPL078C, strain atp4, hits give low values",0.986
same,normalized growth,"locus YPL106C, strain sse1, hits give low values",0.977
same,normalized growth,"locus YPL240C, strain hsp82, hits give low values",0.97
same,normalized growth,[8],0.956
Nc1ccccc1C(=O)Nc1cc(C(F)(F)F)cc(C(F)(F)F)c1,normalized growth,"locus YAR019C, strain CDC15, hits give low values",0.957
same,normalized growth,"locus YBL105C, strain PKC1, hits give low values",0.973
same,normalized growth,"locus YBR135W, strain CKS1, hits give low values",0.985
same,normalized growth,"locus YBR136W, strain MEC1, hits give low values",0.946
same,normalized growth,"locus YBR160W, strain CDC28, hits give low values",0.982
same,normalized growth,"locus YDL017W, strain CDC7, hits give low values",0.978
same,normalized growth,"locus YDL028C, strain MPS1, hits give low values",0.943
same,normalized growth,"locus YDL101C, strain DUN1, hits give low values",0.937
same,normalized growth,"locus YDL108W, strain KIN28, hits give low values",0.969
same,normalized growth,"locus YDL132W, strain cdc53, hits give low values",0.967
same,normalized growth,"locus YDL214C, strain PRR2, hits give low values",1
same,normalized growth,"locus YDR052C, strain DBF4, hits give low values",0.97
same,normalized growth,"locus YDR054C, strain cdc34, hits give low values",0.96
same,normalized growth,"locus YDR226W, strain ADK1, hits give low values",0.976
same,normalized growth,"locus YDR477W, strain SNF1, hits give low values",0.992
same,normalized growth,"locus YER123W, strain YCK3, hits give low values",0.957
same,normalized growth,"locus YER133W, strain GLC7, hits give low values",1.01
same,normalized growth,"locus YFL009W, strain cdc4, hits give low values",0.968
same,normalized growth,"locus YFL029C, strain CAK1, hits give low values",0.944
same,normalized growth,"locus YFR003C, strain YPI1, hits give low values",0.984
same,normalized growth,"locus YFR019W, strain FAB1, hits give low values",0.986
same,normalized growth,"locus YFR028C, strain CDC14, hits give low values",0.974
same,normalized growth,"locus YGR040W, strain KSS1, hits give low values",1.01
same,normalized growth,"locus YGR052W, strain FMP48, hits give low values",0.921
same,normalized growth,"locus YGR092W, strain DBF2, hits give low values",0.961
same,normalized growth,[1],0.855
same,normalized growth,[2],0.836
same,normalized growth,"locus YHR082C, strain KSP1, hits give low values",0.851
same,normalized growth,"locus YHR205W, strain SCH9, hits give low values",0.816
same,normalized growth,"locus YIL147C, strain SLN1, hits give low values",0.946
same,normalized growth,[3],0.844
same,normalized growth,"locus YJL128C, strain PBS2, hits give low values",0.914
same,normalized growth,"locus YJL157C, strain FAR1, hits give low values",1.01
same,normalized growth,"locus YJR016C, strain ILV3, hits give low values",0.943
same,normalized growth,"locus YJR066W, strain TOR1 (second series), hits give low values",0.997
same,normalized growth,[4],0.903
same,normalized growth,"locus YKL048C, strain ELM1, hits give low values",0.949
same,normalized growth,"locus YKL067W, strain YNK1, hits give low values",0.978
same,normalized growth,"locus YKL101W, strain HSL1, hits give low values",0.957
same,normalized growth,"locus YKL193C, strain SDS22, hits give low values",0.955
same,normalized growth,"locus YKL203C, strain TOR2, hits give low values",1.06
same,normalized growth,[5],0.762 (active)
same,normalized growth,"locus YLR133W, strain CKI1, hits give low values",0.934
same,normalized growth,"locus YLR403W, strain SFP1, hits give low values",1.02
same,normalized growth,"locus YML070W, strain DAK1, hits give low values",0.933
same,normalized growth,"locus YMR001C, strain CDC5, hits give low values",0.975
same,normalized growth,"locus YMR205C, strain PFK2 (second series), hits give low values",0.947
same,normalized growth,"locus YMR277W, strain FCP1, hits give low values",0.952
same,normalized growth,"locus YNL006W, strain LST8, hits give low values",0.937
same,normalized growth,"locus YNL020C, strain ARK1, hits give low values",0.945
same,normalized growth,"locus YNL161W, strain CBK1, hits give low values",0.971
same,normalized growth,[6],0.871
same,normalized growth,"locus YNL207W, strain RIO2, hits give low values",0.963
same,normalized growth,"locus YNL222W, strain SSU72, hits give low values",0.977
same,normalized growth,"locus YNL307C, strain MCK1 (second series), hits give low values",0.941
same,normalized growth,"locus YOL078W, strain AVO1, hits give low values",0.961
same,normalized growth,"locus YOL136C, strain PFK27, hits give low values",0.956
same,normalized growth,"locus YOR061W, strain CKA2, hits give low values",0.99
same,normalized growth,"locus YOR119C, strain RIO1, hits give low values",0.981
same,normalized growth,[7],0.87
same,normalized growth,"locus YOR329C, strain SCD5, hits give low values",0.969
same,normalized growth,"locus YPL031C, strain PHO85, hits give low values",0.991
same,normalized growth,"locus YPL153C, strain RAD53, hits give low values",0.987
same,normalized growth,"locus YPL204W, strain HRR25, hits give low values",0.976
same,normalized growth,"locus YPL209C, strain IPL1, hits give low values",0.952
same,normalized growth,[8],0.781 (active)
same,normalized growth,"locus YPR025C, strain CCL1, hits give low values",0.985
same,normalized growth,"locus YPR106W, strain ISR1, hits give low values",0.934
same,normalized growth,"locus YPR111W, strain DBF20, hits give low values",0.946
same,normalized growth,"strain NNK1, hits give low values",0.93
same,normalized growth,"strain TSCII, hits give low values",0.974

# Reference: PubChem BioAssay AID1159580 (chemical genetic matrix, 2015)
